Bioassay records as filed in PubChem BioAssay.
D1 antagonist: Antagonist of Human D 1 Dopamine Receptor: qHTS; D(1A) dopamine receptor (Homo sapiens), P21728; HEK293 TREx D1 cells, calcium flux, dopamine EC80; stronger effect = lower value; activity change, negative = inhibition, % at 10 µM; 360,000 tested, 3.2% active; AID 504652, 2011; in the data active means activity change below about -30%; further: on the % scale 0 is the no-effect control and ±100 the full control effect
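Compound effects on dopamine-evoked calcium signalling were measured in tetracycline-induced HEK293 Trex D1 cells. Dopamine at EC80 followed a 180 s compound pre-read, and fluorescence was tracked kinetically for 180 s more.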
D1 potentiator: Potentiators of Human D1 Dopamine Receptor: qHTS; D(1A) dopamine receptor (Homo sapiens), P21728; HEK293 TREx D1 cells, calcium flux, dopamine EC20 potentiation; potentiation, % at 10 µM; 360,000 tested, 0.036% active; in the data active means potentiation above about 30%; further: 0% is about no effect
D1 agonist: Allosteric Agonists of the Human D1 Dopamine Receptor: qHTS | D(1A) dopamine receptor (Homo sapiens), P21728 | HEK293 T-REx D1 cells, calcium flux, agonist mode | activation, % at 2 µM | 360,000 tested, 1% active; further: 0% is about no effect
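Agonism was scored from calcium flux recorded over 180 s (1 read/s) after pintool compound addition, following a 10-cycle baseline. Cells were inducible force-coupled HEK293 TREx D1, plated overnight at 30 C and loaded with no-wash calcium dye.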
TRHR agonist: qHTS for Small Molecule Agonists and Allosteric Enhancers of Human TRH Receptor: Primary Screen for Agonists; Thyrotropin-releasing hormone receptor (Homo sapiens), P34981; TRHR cells, calcium flux fluo-8, FDSS agonist mode; activation, % at 2 µM; 360,000 tested, 0.18% active; further: 0% is about no effect
Target sequence (P34981 whole entry, looked up): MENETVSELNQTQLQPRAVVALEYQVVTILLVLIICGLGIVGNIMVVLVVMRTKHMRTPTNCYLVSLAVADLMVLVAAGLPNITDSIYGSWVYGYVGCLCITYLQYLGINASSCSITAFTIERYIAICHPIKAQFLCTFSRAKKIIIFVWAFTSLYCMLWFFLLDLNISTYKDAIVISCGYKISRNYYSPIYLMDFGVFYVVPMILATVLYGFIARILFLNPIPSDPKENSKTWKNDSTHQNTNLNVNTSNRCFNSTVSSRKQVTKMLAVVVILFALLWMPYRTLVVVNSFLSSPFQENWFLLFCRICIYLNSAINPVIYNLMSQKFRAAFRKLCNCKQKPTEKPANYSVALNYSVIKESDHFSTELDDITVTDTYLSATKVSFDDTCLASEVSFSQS
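TRHR-expressing cells loaded with fluo-8 calcium dye; 23 nL library compound pin-transferred, kinetic FDSS fluorescence (Ex 480/Em 530) recorded about 180 s for agonist-induced calcium release, before a 10 nM TRH EC20 addition for potentiator mode.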
TRHR enhancer: qHTS for Small Molecule Agonists and Allosteric Enhancers of Human TRH Receptor: Primary Screen for Enhancers; 360,000 tested, 0.66% active; enhancement, % at 2 µM; TRHR cells, fluo-8 calcium fluorescence, EC20 TRH enhancement; in the data active means enhancement above about 30%; further: 0% is about no effect
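TRHR-expressing cells loaded with fluo-8 calcium dye were read kinetically (ex 480/em 530) during compound addition, then stimulated with an EC20 of TRH (10 nM final). Enhancement of the Gq-mediated intracellular calcium response was scored.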
The depositor's hits bear a star; . = no result shown. A selection: hits, their analogues and other compounds. The true share with any hit is near 4.7%. Unless noted, no stated cut-off is given here; in the data, active means activation above about 30%; inactive means the rest.

SMILES	D1 antagonist	D1 potentiator	D1 agonist	TRHR agonist	TRHR enhancer
C/C(=N\Nc1nccnc1Cl)c1ccc([N+](=O)[O-])cc1	-61*	-5	0	-1	1
COc1cccc(CNC(=O)c2ccc(CS(=O)Cc3ccc(Cl)cc3)o2)c1 (stereo not drawn)	-12	-5	2	0	0
Cc1cc(OCCCn2ccnc2)cc(C)c1Cl	-31*	-9	8	0	-7
COCC1CCN(Cc2cn(Cc3ccccc3)nc2-c2cc3ccccc3o2)CC1	-1	-2	39*	-2	4
Cc1ccc(C(C(=O)NC2CCCCC2)N(Cc2ccccc2)C(=O)Cc2c[nH]c3ccccc23)o1 (stereo not drawn)	-82*	-6	2	0	-2
CCC(Cn1nnc2ccccc2c1=O)NC(=O)Nc1cccc(C)c1C (stereo not drawn)	-9	-3	-1	0	-16
COc1ccccc1-c1nnc(C2CCN(S(=O)(=O)c3ccc([N+](=O)[O-])cc3)CC2)o1	-3	-7	37*	0	-14
COc1cc(NC(=O)c2nnn(CC(=O)Nc3cc(C)ccc3C)c2N)cc(OC)c1	-1	-3	3	0	18
COC(=O)CN(C)C(=O)c1ccccc1OC1CCN(S(C)(=O)=O)CC1	0	4	1	-1	35*
CCC(Cc1ccccc1)NC(=O)CN1C(=O)COc2ccc(S(=O)(=O)N3CCCCCC3)cc21 (stereo not drawn)	-1	-5	3	0	12
CCn1cnc2c(Nc3ccc(Cc4cccnc4)cc3)nc(C#N)nc21	-2	4	3	-1	-8
CC1(C)CC(=O)C(=Cc2cn(-c3ccccc3)nc2-c2ccc(Cl)cc2)C(=O)C1	-7	-5	60*	-1	-8
Cc1ccc(NC(=O)c2ccc(CN3C(=O)CCn4nc(C)cc43)cc2)c(Cl)c1	-34*	-3	1	0	-2
N#Cc1ccc2c(c1)C[C@]1(CCCCN3C(=O)c4ccccc4C3=O)OC3=C(C(=O)OC4(CCCCC4)C3)C2O1	-1	2	0	0	10
COc1ccccc1N1CCN(C(CNC(=O)C(=O)NCc2ccc(F)cc2)c2cccnc2)CC1 (stereo not drawn)	-2	-3	33*	-1	-2
CCOc1ccccc1NC(=O)CSc1nnc(CNC(=O)COc2ccc(Cl)cc2)o1	-38*	-9	6	0	-10
Cc1cc(Br)cc(C)c1OCC(=O)NNC(=O)c1cccs1	-37*	0	3	0	-4
CN(C)S(=O)(=O)c1ccc2c(c1)N(CC(=O)NCc1ccccc1)C(=O)C1CCCCN21 (stereo not drawn)	0	0	1	0	2
COc1ccccc1N1CCN(CC(=O)c2ccc3ccn(C(C)=O)c3c2)CC1	-76*	.	1	-1	17
O=C(COC(=O)c1cccc(S(=O)(=O)N2CCN(c3ccccc3)CC2)c1)NCc1ccco1	-15	-5	6	0	35*
CCOc1ccc(/C=N/NC(=O)Cc2csc(Nc3cccc(C(F)(F)F)c3)n2)c(OCC)c1	-32*	-5	0	1	2
Oc1ccc(Cl)cc1CNCc1ccc(F)cc1	-16	-8	60*	6	2
CCc1cccc(NC(=O)Cn2cc(C=O)c3ccccc32)c1	-30*	-4	14	1	-4
COc1cc(NC(=S)N2CCN(C/C=C/c3ccccc3)CC2)cc(OC)c1	-3	2	3	0	-2
O=[S+]([O-])(c1cc2ccccc2o1)N1CCN([S+](=O)([O-])c2c(F)cccc2F)CC1	15	4	2	1	-2
COc1cccc(CNC(=O)CC(c2ccc(C)cc2)N2Cc3ccccc3C2=O)c1 (stereo not drawn)	-32*	-2	-1	-1	-2
CCCCN1C(=O)/C(=C/C=C2\SCCN2C)SC1=S	-39*	-1	94*	20	-1
C/C(=N\Nc1ccc(S(=O)(=O)Nc2ccccc2)cc1[N+](=O)[O-])c1ccncc1	-32*	-4	1	0	1
O=C(CCN1C(=O)c2ccccc2C1=O)Nc1ccc(S(=O)(=O)N2CCOCC2)cc1	-12	-1	1	0	3
Cc1ccc(Cl)c(OCCCN(C)Cc2ccccc2)c1	-55*	-3	7	1	5
